In PubChem BioAssay (NCI) one finds growth data, which are given here for 37 compounds.

About 83,000 compounds went through this panel and 20% of them were active in at least one assay; those are over-represented in the sample as a whole.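 Growth was measured after 48 h exposure to one concentration of compound in 96-well plates. Values under 10 count as active.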 Unmarked numbers belong to inactive results. Active and inactive are the calls of the source.

For the first assay, the system named is LOX IMVI melanoma. Put plainly: NCI-60 one-dose screen, 48 h (100 = growth as untreated, 0 = no growth, -100 = all killed). The conditions noted are these: 10 µM.
`COc1ccc([N+](=O)[O-])c(C(=O)O)c1`: the growth is 98.5%.

As for `CNc1ncc(-c2ccc(C(F)(F)F)cc2)c(NC2CCCCCC2)n1`, the growth is 85.8%.

For the compound `CN(C)c1ccc(/C=C/C=N/NC(=O)c2cc(O)c(O)c(O)c2)cc1`, the growth was 91.4%.

Consider `O=C(Nc1cccc(-n2cc(-c3ccncc3)c(-c3ccc(O)c(Cl)c3)n2)c1)c1ccc(N2CCOCC2)c(C(F)(F)F)c1`, for which the growth was 21.1%.

As to `Cc1ccc(CC#N)cc1C`, the growth was 96.7%.

In the case of `O=c1oc2cc(OS(=O)(=O)c3ccccc3)ccc2c2c1CCCCC2`, the growth was 63.8%.

Regarding `CCOC(=O)C(NC(=O)C(Cl)Cl)C(O)c1ccccc1` (configuration not stated), the growth is 99.9%.

As to `C/C(N)=C(\C#N)C(=O)c1ccccc1`, the growth was 99.8%.

Regarding `Nc1ncnc2[nH]c(=O)[nH]c12`, the growth was 95.2%.

As to `COc1ccc(-c2nn(-c3cccc(NC(=O)c4cccc(C(F)(F)F)c4)c3)cc2-c2ccncc2)cc1Cl`, the growth was 28.6%.

Regarding `O=C1CC[C@@H]2CCCC[C@@H]2C1`, the growth was 101%.

Take `Cc1ccc(S(=O)(=O)OCCN(CCOS(=O)(=O)c2ccc(C)cc2)c2c[nH]c(=O)[nH]c2=O)cc1`: the growth was 104%.

For the compound `FC(F)(F)c1ccc(-c2cnc(-n3cc(COCCN4CCCCC4)nn3)nc2NC2CCCCCC2)cc1`, the growth was -55.8% (active).

Another assay deals with SK-MEL-28 melanoma. The assay is described as above. The conditions noted are these: 10 µM.
For the compound `O=S(=O)(NCCCNc1nccc(-c2c(-c3ccc(F)cc3)nc3sccn23)n1)c1ccc2ccccc2c1`, the growth is 72.6%.

On to `O=C(Nc1cccc(-n2cc(-c3ccncc3)c(-c3ccc(O)c(Cl)c3)n2)c1)c1ccc(Cl)c(Cl)c1`, for which the growth is 47.6%.

Consider `Cc1ccc(C)c(C(O)(c2cc(C)ccc2C)C2(O)CCCCC2)c1`, for which the growth is 105%.

Turning to `O=C(/C=C/c1cc2ccccc2[nH]c1=O)c1ccc2c(c1)OCO2`, the growth was 98.6%.

For the compound `O=C(Nc1cccc(-n2cc(-c3ccncc3)c(-c3ccc(O)c(Cl)c3)n2)c1)Nc1ccc(Cl)c(Cl)c1`, the growth is -21.5% (active).

`O=C(Nc1ccc(OS(=O)(=O)c2ccccc2)cc1)C12CC3CC(CC(C3)C1)C2`: the growth is 75%.

As to `COc1ccc(-c2nn(-c3cccc(NC(=O)Nc4ccc(Cl)c(C(F)(F)F)c4)c3)cc2-c2ccncc2)cc1Cl`, the growth was 23%.

On to `COc1ccc(-c2nn(-c3cccc(NC(=O)c4ccc(Cl)c(Cl)c4)c3)cc2-c2ccncc2)cc1Cl`, for which the growth was 75.3%.

Regarding `CCOC(=O)CCC(NC(=O)c1ccc(N)cc1)C(=O)OCC` (configuration not stated), the growth was 105%.

As to `O=C(Nc1ccccc1)Nc1cccc(-n2cc(-c3ccncc3)c(-c3ccc(O)c(Cl)c3)n2)c1`, the growth is 43.6%.

Take `O=S(=O)(NCCNc1nccc(-c2c(-c3ccc(F)cc3)nc3sccn23)n1)c1ccc2ccccc2c1`: the growth was 93%.

On to `O=C(Nc1cccc(-n2cc(-c3ccncc3)c(-c3ccc(O)c(Cl)c3)n2)c1)c1cc(C(F)(F)F)cc(C(F)(F)F)c1`, for which the growth is 70.8%.

For `O=C(N/N=C/c1cc2ccccc2c2ccccc12)c1cc(O)c(O)c(O)c1`, the growth was 55.6%.

Turning to `COc1ccc(-c2nn(-c3cccc(NC(=O)c4cc(C(F)(F)F)cc(C(F)(F)F)c4)c3)cc2-c2ccncc2)cc1Cl`, the growth is 67.3%.

Take `COc1ccc(-c2nn(-c3cccc(NC(=O)c4ccc(N5CCOCC5)c(C(F)(F)F)c4)c3)cc2-c2ccncc2)cc1Cl`: the growth was 72.3%.

As for `CCCCCCN1CCN(Cc2ccc(N(CC)CC)cc2)C(=O)C1=O`, the growth was 49.9%.

In the case of `COc1ccc(Oc2nc(NC3CCCC3)nc(Sc3ccc(OC)cc3)n2)cc1`, the growth was 86%.

As to `COc1ccc(-c2nn(-c3cccc(NC(=O)Nc4cccc(C(F)(F)F)c4)c3)cc2-c2ccncc2)cc1Cl`, the growth is 15.6%.

Consider `COc1ccc(-c2nn(-c3cccc(NC(=O)Nc4ccccc4)c3)cc2-c2ccncc2)cc1Cl`, for which the growth is 11.3%.

`CCOC(=O)c1ccoc1`: the growth is 106%.

For `COc1ccc(/C=C/C(C)=N/OCC(=O)O)cc1`, the growth was 114%.

Take `CN(C)Cc1cn(-c2ncc(-c3ccc(C(F)(F)F)cc3)c(NC3CCCCCC3)n2)nn1`: the growth is 97.4%.

As to `COc1cccc(C(=O)Nc2ccc(CN3CCc4nc5cc(OC)c(OC)cc5cc43)cc2)c1`, the growth was 73.2%.

With `O=[N+]([O-])c1cccc(-c2ncc(-c3ccc(Cl)cc3Cl)[nH]2)c1`, the growth was 92.8%.
